Reference: PubChem BioAssay (NCATS)
Results filed as inconclusive are left out. Activity calls are given as the source filed them. Calls come from the whole dose curve.

Target: Vitamin D3 receptor (Homo sapiens) (UniProt P11473)
Experiment: qHTS assay for small molecule antagonists of vitamin D receptor signaling (AID 588541);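 note: receptor activated by calcitriol during compound treatment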
Details: HEK293T VDR-UAS-bla, beta-lactamase ratio, antagonist mode; series mostly up to 76.7 µM
Source text: NIH Chemical Genomics Center [NCGC]
U.S. Environmental Protection Agency [EPA]
National Institutes of Environmental Health Sciences [NIEHS]
National Toxicology Program [NTP]
The Vitamin D receptor (VDR) is a member of nuclear hormone receptor superfamily and it plays a critical role in calcium homeostasis and bone metabolism. It plays a role in inducing cell differentiation, inhibiting cell growth and in thrombogenicity. So, VDR that mediates these effects represents a pharmacological target in prevention and treatment of hyperproliferative malignancies, such as cancer and psoriasis, cardiovascular, immunological, inflammatory and renal diseases etc.
NCGC Assay Protocol Summary
Using a beta-lactamase reporter-gene under control of Vitamin D receptor (VDR) response element, a cell-based assay [GeneBLAzer (VDR -UAS-bla assay developed by Invitrogen] was used to measure VDR ligands signaling. GeneBLAzer VDR -UAS-bla HEK293T cells were used with assay medium containing 2% charcoal-stripped FBS. The assay was performed in clear bottom black Greiner 1536-well plates. Library compounds were measured for their ability to inhibit the reporter gene activity. Compounds were screened in a titration series in 1536-well format. The fluorescence intensity (405 nm excitation, 460/530 nm emission) was measured using an EnVision plate reader. Data was normalized relative to 1-alpha,25-Dihydroxy vitaminD3 control (50 nM, 100%) and DMSO only wells (basal, 0%). Concentration-response titration points for each compound were fitted to the Hill equation yielding concentrations of half-maximal inhibition (IC50) and maximal response (efficacy) values.
qHTS protocol for VDR beta-lactamase assay in antagonist mode
[Step] [Parameter] [Value] [Description]
1. Reagent; 5 uL; 2000 cells/well
2. Incubation; 37 C for 5 hrs
4. Controls (DMSO); 23 nL,
5. Agonist (Stimulator); 1uL; 1-alpha,25-Dihydroxy vitaminD3 at 50 nM and 3 nM final concentrations
6. Incubation; 37 C for 16 hrs
7. Detection reagent; 1 uL of CCF4-dye
8. Incubation; RT for 2 hrs
9. Detection; Fluorescence; Envision plate reader

Vitamin D3 receptor (Homo sapiens), sequence (P11473 whole entry, looked up): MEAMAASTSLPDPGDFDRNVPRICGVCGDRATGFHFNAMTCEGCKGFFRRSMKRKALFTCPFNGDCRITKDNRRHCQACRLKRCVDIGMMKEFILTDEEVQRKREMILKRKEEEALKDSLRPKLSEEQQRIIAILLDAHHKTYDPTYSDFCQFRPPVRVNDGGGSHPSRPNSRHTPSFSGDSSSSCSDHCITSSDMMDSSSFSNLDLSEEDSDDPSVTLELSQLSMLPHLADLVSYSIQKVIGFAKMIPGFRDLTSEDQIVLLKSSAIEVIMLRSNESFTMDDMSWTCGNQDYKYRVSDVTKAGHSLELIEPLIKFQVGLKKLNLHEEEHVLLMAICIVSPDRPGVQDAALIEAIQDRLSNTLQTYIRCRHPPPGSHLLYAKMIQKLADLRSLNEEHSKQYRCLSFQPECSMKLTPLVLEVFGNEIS

SMILES | outcome
CC(C)Cc1nccs1 | inactive
CC(C)(O)CCC(C)(C)O | inactive
C1COC1 | inactive
Cc1ccccc1C(=O)O | inactive
Cc1ccc(C)c(O)c1 | inactive
Cc1ccc(C#N)cc1 | inactive
C=Cc1ccccn1 | inactive
FC(F)(F)c1ccccc1Cl | inactive
CCCCCCCCN | inactive
COc1ccc(OC)cc1 | inactive
c1ccsc1 | inactive
C[C@@H]1O[C@@H](O[C@@H]2[C@@H](O)[C@H](OCCc3ccc(O)c(O)c3)O[C@H](CO[C@@H]3O[C@H](CO)[C@@H](O)[C@H](O)[C@H]3O)[C@H]2OC(=O)/C=C/c2ccc(O)c(O)c2)[C@H](O)[C@H](O)[C@H]1O | inactive
C=CCOC(=O)CCCCCCCC | inactive
CC(=O)Nc1ccc(C)cc1 | inactive
O=Cc1ccccc1Cl | inactive
C/C=C(/C)C#N | inactive
CC(C)N=C=NC(C)C | inactive
Cc1ccc2ccccc2c1[N+](=O)[O-] | inactive
Nc1cc(Cl)c(N)c(Cl)c1 | inactive
O=C(O)c1ccccc1Cl | inactive

SMILES | outcome
O=Cc1cccc(Br)c1 | inactive
O=C1CCC(=O)O1 | inactive
CC(C)CCOC(=O)/C=C/c1ccccc1 | inactive
Clc1ccc(Cl)c(Cl)c1Cl | inactive
Cc1cccc(C)c1 | inactive
CC(=O)Nc1ccccc1C | inactive
Nc1cccc(S(=O)(=O)O)c1 | inactive
CCC(C)(C)C | inactive
CC=O | inactive
Clc1cc(Cl)cc(Cl)c1 | inactive
Nc1ccc(F)cc1F | inactive
CCOC(=O)OCC | inactive
O=C(Cl)c1c(Cl)cccc1Cl | inactive
C=CCn1c(=O)n(CC=C)c(=O)n(CC=C)c1=O | inactive
CC(=O)C1(C)CC2=C(CCCC2(C)C)CC1C (stereo not given) | inactive
CN(C)c1cccc(O)c1 | inactive
Cc1ccc2oc(=O)ccc2c1 | inactive
CCCCCO | inactive
CNC(=O)c1ccccc1 | inactive
CCOC(C)(C)C | inactive
